Inconclusive results are not listed. Calls of active or inactive are those of the source. Unless noted, calls come from the whole dose curve; as a rule, active = well fitted curve in the direction sought with a large enough effect; inconclusive = small, poorly fitted or top-dose-only effect, or another doubt; inactive = no such curve, though single readings can be large; an effect the other way counts as inactive or inconclusive.

15 compounds from PubChem BioAssay (NCATS) can be followed below.

Experiment [1] can be described thus: qHTS Assay for Identification of Small Molecule Antagonists for NFkB Signaling Pathway. (AID 624479; calls by dose curve;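 note: pathway stimulated with TNF alpha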; note: potency is the fitted concentration of half-maximal effect). In general terms: Quantitative high-throughput screening tests each substance at several concentrations.
Experiment [2] in a line: Cell Proliferation Assay against the TMD8 Cell Line (AID 651645).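 Note: cells exposed to compound for 48 h before reading.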 As to conditions: TMD8 DLBCL cell line proliferation/viability; at 46.1 µM (top of the series). Summed up: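 Viability by CellTiter-Glo after 48 h compound exposure of 500 log-phase TMD8 cells per well (RPMI, 5% FBS). Percent activity scaled between DMSO (100%) and 9.2 uM final bortezomib (0%).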
The nature of experiment [3]: Cell Proliferation Assay against the HBL1 Cell Line (AID 651646).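 Note: cells exposed to compound for 48 h before reading.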 The note with it: HBL1 DLBCL cells; at 46.1 µM (top of the series). In a few lines:
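After a 48 h incubation of 500 HBL1 cells/well in phenol red-free RPMI plus 5% FBS, relative luciferase units from CellTiter-Glo gave percent activity against DMSO and 9.2 uM bortezomib (final) controls.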

Experiment [4] can be described thus: Cell Proliferation Assay against the TMD8 Cell Line (Caspase readout at 8 hrs) (AID 651713). Note: potency is the fitted concentration of half-maximal effect. In a few lines:
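Caspase 3/7 activation in ABC DLBCL TMD8 cells is measured by luminescence after an 8 h compound exposure at 37C. Relative light units are scaled between DMSO (0%) and 9.2 uM final bortezomib (100%).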

The target of experiment [5] is Tyrosine-protein kinase Yes (Homo sapiens) (UniProt P07947). The experiment in a line: qHTS for small molecule inhibitors of Yes1 kinase: Primary Screen (AID 686947). Note: nearly all actives have a fitted effect of over 60% in size. Note: potency is the fitted concentration of half-maximal effect. In a few lines: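 ADP-Glo luminescence reports ADP formed by 4 nM Yes1 phosphorylating poly(E4Y) (0.3 mg/mL) with 0.1 mM ATP for 60 min at room temperature, following 20 min compound preincubation; normalised between DMSO wells with and without enzyme.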
Chain of Tyrosine-protein kinase Yes (Homo sapiens) (P07947 whole entry, looked up): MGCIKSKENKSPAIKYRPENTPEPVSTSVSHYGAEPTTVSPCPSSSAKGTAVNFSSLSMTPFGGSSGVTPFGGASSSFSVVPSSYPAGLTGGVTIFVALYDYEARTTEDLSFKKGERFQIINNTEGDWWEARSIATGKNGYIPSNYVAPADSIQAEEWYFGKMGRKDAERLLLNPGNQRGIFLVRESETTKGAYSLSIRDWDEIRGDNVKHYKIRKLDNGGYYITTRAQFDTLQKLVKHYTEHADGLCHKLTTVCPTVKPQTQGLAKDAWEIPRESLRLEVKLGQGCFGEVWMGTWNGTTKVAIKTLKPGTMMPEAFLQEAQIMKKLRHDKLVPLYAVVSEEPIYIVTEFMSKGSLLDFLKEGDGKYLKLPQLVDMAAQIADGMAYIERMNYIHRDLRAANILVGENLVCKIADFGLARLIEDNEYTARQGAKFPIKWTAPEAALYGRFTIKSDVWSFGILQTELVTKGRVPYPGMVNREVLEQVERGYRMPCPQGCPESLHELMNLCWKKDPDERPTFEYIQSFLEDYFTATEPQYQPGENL

A short description of experiment [6]: qHTS for small molecule inhibitors of Yes1 kinase: Counter Assay (AID 686950).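 Note: no kinase present so only ADP-Glo detection of a fixed ADP amount is tested; luminescence from ADP-Glo reporting ADP in a fixed ATP and ADP mixture; 0% = DMSO wells with ATP plus ADP and -100% = ATP-only wells without ADP.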 Summed up:
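Measuring interference with ADP-Glo, the assay ran 60 min at room temperature on an ATP/ADP mix lacking enzyme. Values were normalized to ATP-plus-ADP (maximum) and ATP-only (minimum) DMSO controls.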

Consider `Cn1cc(-c2ccc3nnc(Sc4ccc5ncccc5c4)n3n2)cn1`, for which the Potency result in experiment [1], in experiment [4] and in experiment [5] was “inactive” in each case. For the same compound, the viability (% of control) in experiment [2] is 74.4%. In experiment [3], the viability, percent of control came out at 119%. In experiment [6], the result was inactive.
For `CCC=CC[C@H]1C(=O)CC[C@@H]1CC(=O)OC`, the Potency result in experiment [1], in experiment [4] and in experiment [5] was “inactive” throughout. Besides, in experiment [2], the viability (% of control) is 114%. Further, in experiment [3], the viability, percent of control stood at 109%. Also, the compound was classed as inactive in experiment [6].
Turning to `O=C1C(CCC(O)c2ccc(F)cc2)C(c2ccc(O)cc2)N1c1ccc(F)cc1` (configuration not stated), the Potency result in experiment [1], in experiment [4] and in experiment [5] was “inactive” throughout. In addition, the viability (% of control) in experiment [2] was 87.2%. The viability, percent of control in experiment [3] stood at 68%. In experiment [6], the compound was classed as inactive.
As for `COc1nc(C)cnc1NS(=O)(=O)c1cccnc1-c1ccc(-c2nnco2)cc1`, the Potency entry in experiment [1], in experiment [4] and in experiment [5] was “inactive” each time. The viability (% of control) in experiment [2] amounted to 116%. Moreover, the viability, percent of control in experiment [3] stood at 92.3%. In addition, in experiment [6], the compound was classed as inactive.
Regarding `Cc1ccc(NC(=O)c2ccc(CN3CCN(C)CC3)cc2)cc1Nc1nc(-c2cccnc2)cs1`, the Potency in experiment [1] is 16.8 µM (active); in experiment [4], 23.5 µM (active); in experiment [5], 0.345 µM (active). The viability (% of control) in experiment [2] turned out to be 8.7%. The viability, percent of control in experiment [3] worked out at 11%. Also, the result in experiment [6] was inactive.
For the compound `Cc1nn(Cc2ccccc2Cl)c(C)c1CN(C)CC(O)COc1ccc(Cl)cc1` (configuration not stated), the Potency result in experiment [1], in experiment [4] and in experiment [5] was “inactive” in each case. The viability (% of control) in experiment [2] turned out to be 9.51%. Besides, the viability, percent of control in experiment [3] amounted to 2.62%. Besides, the call in experiment [6] was inactive.
Regarding `CN(C)CCCNC(=O)c1ccc(-c2cc(O)c3ncccc3c2)cc1`, the Potency result in experiment [1] was “inactive”. For the same compound, the viability (% of control) in experiment [2] is 2.8%. Also, the viability, percent of control in experiment [3] came out at 31%. Also, in experiment [5], the Potency was 38.7 µM (active). For the same compound, the result in experiment [6] was inactive.
As to `Nc1ccc(-c2ccc3ncc4ccc(=O)n(-c5cccc(C(F)(F)F)c5)c4c3c2)cn1`, the Potency was 4.73 µM (active) in experiment [1] and 27.4 µM (active) in experiment [5]. The viability (% of control) in experiment [2] was determined as 9.02%. Further, the viability, percent of control in experiment [3] came to 8.06%. Besides, the outcome in experiment [6] was inactive.
For the compound `O=C(Nc1cccc(Cl)c1)Nc1ncc(CCNc2ncnc3ccsc23)s1`, the Potency in experiment [1] is 23.7 µM (active). Besides, the viability (% of control) in experiment [2] came to 1.73%. Also, the viability, percent of control in experiment [3] was determined as 2.32%. Besides, the Potency entry in experiment [4] and in experiment [5] was “inactive” throughout. Further, the outcome in experiment [6] was inactive.
`CCCCOCCOc1nc(-c2ccc(C(=O)O)c(F)c2)sc1C`: the Potency entry in experiment [1] and in experiment [4] was “inactive” throughout. Also, in experiment [2], the viability (% of control) was 98.4%. Besides, the viability, percent of control in experiment [3] turned out to be 84.4%. In addition, the call in experiment [6] was inactive.
Regarding `CN1C(=O)C(Cc2c[nH]c3ccccc23)NC1=S` (configuration not stated), the Potency entry in experiment [1], in experiment [4] and in experiment [5] was “inactive” throughout. Moreover, the viability (% of control) in experiment [2] is 80.6%. Further, the viability, percent of control in experiment [3] is 98.6%. For the same compound, the outcome in experiment [6] was inactive.
Take `CCCCCCCCCCCCCC(=O)N[C@H](CO)[C@H](O)c1ccc([N+](=O)[O-])cc1`: the Potency in experiment [1] was 29.8 µM (active). In addition, in experiment [2], the viability (% of control) worked out at 4.37%. The viability, percent of control in experiment [3] came to 21.7%. Also, the Potency entry in experiment [4] and in experiment [5] was “inactive” each time. The result in experiment [6] was inactive.
For the compound `COC(=O)Nc1ccc(-c2nc(N3CCOCC3)c3cnn(C4CCN(C(=O)OC)CC4)c3n2)cc1`, the Potency entry in experiment [1], in experiment [4] and in experiment [5] was “inactive” in each case. For the same compound, the viability (% of control) in experiment [2] stood at 32.2%. The viability, percent of control in experiment [3] amounted to 51.1%. In addition, the compound was called inactive in experiment [6].
Consider `CCCCn1c(=O)n(Cc2ccccc2F)c(=O)c2[nH]c(Cc3ccc(NC(C)=O)cc3)nc21`, for which the Potency in experiment [1] is 6.68 µM (active). In addition, the viability (% of control) in experiment [2] worked out at 5.19%. In addition, the viability, percent of control in experiment [3] amounted to 4.28%. Moreover, the Potency entry in experiment [4] and in experiment [5] was “inactive” in each case. For the same compound, in experiment [6], the outcome was inactive.
Regarding `COc1cc2c(cc1OC)CC(=O)N(CCCN(C)C[C@H]1Cc3cc(OC)c(OC)cc31)CC2`, the Potency result in experiment [1], in experiment [4] and in experiment [5] was “inactive” in each case. In addition, in experiment [2], the viability (% of control) came to 108%. For the same compound, in experiment [3], the viability, percent of control was 122%. Also, the result in experiment [6] was inactive.
